Results filed as inconclusive are left out. Activity calls are given as the source filed them. Unless noted, the call rests on the fitted dose curve; in most records, active means well fitted curve in the direction sought with a large enough effect; inconclusive means small, poorly fitted or top-dose-only effect, or another doubt; inactive means no such curve, though single readings can be large; an effect the other way counts as inactive or inconclusive.
Key:
[1] = target: Estrogen receptor (Homo sapiens) (UniProt P03372); assay: qHTS assay for small molecule antagonists of estrogen receptor alpha signaling (AID 588513; active means well fitted curve in the direction sought with a large enough effect in the signal ratio, with a control signal flat, not every such curve was filed as active; the % refers to the signal ratio; further: on the % scale 0 is the no-effect control and ±100 the full control effect)
Estrogen receptor (Homo sapiens), sequence (P03372 whole entry, looked up): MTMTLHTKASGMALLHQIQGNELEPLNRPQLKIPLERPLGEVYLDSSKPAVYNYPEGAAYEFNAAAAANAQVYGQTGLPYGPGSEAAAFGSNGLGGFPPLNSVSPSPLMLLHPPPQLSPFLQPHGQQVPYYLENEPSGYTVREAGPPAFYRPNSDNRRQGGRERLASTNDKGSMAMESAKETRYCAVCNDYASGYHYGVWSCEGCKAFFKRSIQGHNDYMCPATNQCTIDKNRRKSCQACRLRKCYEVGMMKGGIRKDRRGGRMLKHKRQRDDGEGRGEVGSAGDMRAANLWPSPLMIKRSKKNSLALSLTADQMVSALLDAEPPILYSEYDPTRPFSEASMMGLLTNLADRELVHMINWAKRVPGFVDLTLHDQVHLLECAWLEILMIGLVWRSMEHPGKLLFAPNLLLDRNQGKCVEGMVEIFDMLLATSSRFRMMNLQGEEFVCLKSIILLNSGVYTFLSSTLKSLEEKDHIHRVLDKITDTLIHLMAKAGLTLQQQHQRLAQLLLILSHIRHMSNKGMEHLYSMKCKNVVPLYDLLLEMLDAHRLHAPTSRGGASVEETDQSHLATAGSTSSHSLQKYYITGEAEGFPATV
Outline: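 ER-alpha-UAS-bla GripTite HEK 293 cells in medium with 2% charcoal/dextran-treated FBS were preincubated 4 h at 37 C, dosed with compound (1:2 titration), stimulated with 0.5nM 17-beta-estradiol for 18 h, then read by CCF4 beta-lactamase fluorescence.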

[2] = target: Peroxisome proliferator-activated receptor gamma (Homo sapiens) (UniProt P37231); assay: qHTS assay for small molecule agonists of peroxisome proliferator-activated receptor gamma signaling (AID 588536; active means well fitted curve in the direction sought with a large enough effect in the signal ratio, with a control signal flat, not every such curve was filed as active; the % refers to the signal ratio;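 further: 0% = DMSO basal wells and 100% = rosiglitazone at 2 µM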)
Peroxisome proliferator-activated receptor gamma (Homo sapiens), sequence (P37231 whole entry, looked up): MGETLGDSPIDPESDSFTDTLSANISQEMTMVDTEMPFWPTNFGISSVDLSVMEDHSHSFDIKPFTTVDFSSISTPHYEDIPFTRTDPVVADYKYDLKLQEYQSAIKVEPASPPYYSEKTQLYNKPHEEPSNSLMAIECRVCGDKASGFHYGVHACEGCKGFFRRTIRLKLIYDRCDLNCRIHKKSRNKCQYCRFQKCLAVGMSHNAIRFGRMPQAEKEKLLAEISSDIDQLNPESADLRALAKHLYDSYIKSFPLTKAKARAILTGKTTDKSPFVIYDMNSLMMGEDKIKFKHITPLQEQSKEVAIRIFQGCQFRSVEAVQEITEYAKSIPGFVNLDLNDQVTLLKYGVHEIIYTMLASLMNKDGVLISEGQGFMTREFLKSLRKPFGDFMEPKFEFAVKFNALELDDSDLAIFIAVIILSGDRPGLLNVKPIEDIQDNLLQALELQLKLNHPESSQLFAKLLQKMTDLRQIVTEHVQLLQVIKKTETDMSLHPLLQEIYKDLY
Outline: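 Cells were plated and held 6–6.5 h at 37 C, then compounds were added as a titration series. After a further 16 h, CCF4 dye was loaded for 2 h at room temperature and emission at 460/530 nm recorded.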

[3] = target: Peroxisome proliferator-activated receptor gamma (Homo sapiens) (UniProt P37231); assay: qHTS assay for small molecule antagonists of peroxisome proliferator-activated receptor gamma signaling (AID 588537; active means well fitted inhibition curve with a large enough effect in the signal ratio, with a control signal flat, not every such curve was filed as active; the % refers to the signal ratio;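 further: reporter cells co-stimulated with 50 nM rosiglitazone agonist during compound treatment; % of control where 0% means no effect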)
Outline: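 Compounds are tested as concentration series for inhibition of rosiglitazone-driven (50 nM) reporter expression in GeneBLAzer PPAR-gamma-UAS-bla HEK293 cells. After 16 h at 37 C, CCF4 substrate is added for 2 h at room temperature and blue/green fluorescence is measured.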

[4] = qHTS assay for small molecule agonists of retinoid X receptor alpha signaling (AID 588544; calls by dose curve;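 on activation: 0% = DMSO basal wells and 100% = reference agonist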); details: HEK293T RXRa-UAS-bla, beta-lactamase reporter, 18 h; 530 nm emission
[5] = target: Retinoic acid receptor RXR-alpha (Homo sapiens) (UniProt P19793); assay: as above
Retinoic acid receptor RXR-alpha (Homo sapiens), sequence (P19793 whole entry, looked up): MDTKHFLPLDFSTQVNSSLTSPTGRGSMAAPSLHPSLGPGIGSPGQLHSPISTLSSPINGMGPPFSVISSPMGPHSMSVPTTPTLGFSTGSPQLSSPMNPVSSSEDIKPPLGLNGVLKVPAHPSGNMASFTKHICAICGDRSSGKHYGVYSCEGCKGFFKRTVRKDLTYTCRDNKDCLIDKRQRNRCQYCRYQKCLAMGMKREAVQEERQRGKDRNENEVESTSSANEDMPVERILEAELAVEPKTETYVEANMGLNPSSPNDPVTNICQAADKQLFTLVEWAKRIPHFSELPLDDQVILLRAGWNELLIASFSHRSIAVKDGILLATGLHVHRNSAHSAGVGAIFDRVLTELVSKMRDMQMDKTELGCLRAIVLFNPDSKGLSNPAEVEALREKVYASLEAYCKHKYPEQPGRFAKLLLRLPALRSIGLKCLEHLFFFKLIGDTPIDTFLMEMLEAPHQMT

[6] = target: Thyroid hormone receptor beta (Homo sapiens) (UniProt P10828); assay: qHTS assay for small molecule agonists of thyroid hormone receptor beta signaling (AID 588545; calls by dose curve;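 further: 0% = DMSO only and 100% = 10 nM T3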)
Thyroid hormone receptor beta (Homo sapiens), sequence (P10828 whole entry, looked up): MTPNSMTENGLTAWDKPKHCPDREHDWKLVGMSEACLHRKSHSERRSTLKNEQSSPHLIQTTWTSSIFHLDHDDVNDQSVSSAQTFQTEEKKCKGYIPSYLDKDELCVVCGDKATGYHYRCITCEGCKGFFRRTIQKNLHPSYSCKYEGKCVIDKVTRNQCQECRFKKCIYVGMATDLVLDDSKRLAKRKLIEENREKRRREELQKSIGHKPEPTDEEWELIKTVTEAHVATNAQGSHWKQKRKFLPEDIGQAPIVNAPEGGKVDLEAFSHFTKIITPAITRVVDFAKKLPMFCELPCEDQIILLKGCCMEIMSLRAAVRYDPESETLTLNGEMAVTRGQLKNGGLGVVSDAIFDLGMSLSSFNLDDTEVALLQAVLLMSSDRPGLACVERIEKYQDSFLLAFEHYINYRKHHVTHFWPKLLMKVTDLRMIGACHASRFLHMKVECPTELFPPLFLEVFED
Outline: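 TR-UAS-bla-GripTite HEK 293 cells in medium with 2% charcoal/dextran FBS, 0.1 mM NEAA and 1 mM sodium pyruvate were treated with titrated compounds for 18 hrs at 37 C. Beta-lactamase reporter was read with CCF4 dye (ex 405, em 460/530 nm); EC50 from Hill fits.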

[7] = qHTS assay for small molecule antagonists of retinoid X receptor alpha signaling (AID 588546; active means well fitted inhibition curve with a large enough effect in the signal ratio, with a control signal flat, not every such curve was filed as active; the % refers to the signal ratio;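 further: cells stimulated with 9-cis-retinoic acid as agonist; on the % scale 0 is the no-effect control and ±100 the full control effect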); details: HEK293T RXRa-UAS-bla, beta-lactamase ratio, antagonist mode; measured here: W530 green channel, cytotoxicity proxy
Outline: (§1)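 Beta-lactamase reporter inhibition, read as CCF4 fluorescence ratio (ex 405, em 460/530 nm) after 2 h at RT. HEK293T UAS-bla cells, 2500/well, were stimulated with 9-cis-RA at 500 or 100 nM final alongside test compound for 18 h at 37 C.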

[8] = target: Retinoic acid receptor RXR-alpha (Homo sapiens) (UniProt P19793); assay: as above; details: HEK293T RXRa-UAS-bla, beta-lactamase ratio, antagonist mode
Outline: as §1

[9] = target: Thyroid hormone receptor beta (Homo sapiens) (UniProt P10828); assay: qHTS assay for small molecule antagonists of thyroid hormone receptor beta signaling (AID 588547; active means well fitted inhibition curve with a large enough effect in the signal ratio, with a control signal flat, not every such curve was filed as active; the % refers to the signal ratio;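 further: cells stimulated with 0.4 nM T3 agonist during compound exposure; series mostly up to about 77 µM; on the % scale 0 is the no-effect control and ±100 the full control effect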); details: TR-UAS-bla HEK293, beta-lactamase ratio, antagonist mode, 18 h
Outline: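 TR-UAS-bla GripTite HEK293 cells in 2% charcoal/dextran FBS medium were preincubated 4 h at 37 C, given compound (0.59 nM to 92 uM) plus 0.4 nM T3 (final) for 18 h, then CCF4 for 2 h at RT; Hill fit gave IC50.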

[10] = qHTS assay for environmental chemicals that activate the Aryl hydrocarbon Receptor (AhR) signaling pathway (AID 651777); details: 1A2-DRE human hepatoma cells, luciferase, 24 h; activation: stronger effect = higher value; further: % of control where 0% means no effect; nearly all actives have a fitted effect of over 15% in size
Outline: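 Following a 24 hr incubation with test chemicals at 37 C and 5% CO2, 1A2-DRE human hepatoma cells received One-Glo reagent; after 30 min at room temperature, luciferase output reflected CYP1A2 induction via AhR.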

[11] = target: Peroxisome proliferator-activated receptor alpha (Homo sapiens) (UniProt Q07869); assay: qHTS assay for small molecule agonists of the peroxisome proliferator-activated receptor alpha (PPARalpha) signaling pathway (AID 651778); details: PathHunter PPARalpha complementation, chemiluminescence, 6 h; max response: stronger effect = higher value; further: % of control where 0% means no effect
Peroxisome proliferator-activated receptor alpha (Homo sapiens), sequence (Q07869 whole entry, looked up): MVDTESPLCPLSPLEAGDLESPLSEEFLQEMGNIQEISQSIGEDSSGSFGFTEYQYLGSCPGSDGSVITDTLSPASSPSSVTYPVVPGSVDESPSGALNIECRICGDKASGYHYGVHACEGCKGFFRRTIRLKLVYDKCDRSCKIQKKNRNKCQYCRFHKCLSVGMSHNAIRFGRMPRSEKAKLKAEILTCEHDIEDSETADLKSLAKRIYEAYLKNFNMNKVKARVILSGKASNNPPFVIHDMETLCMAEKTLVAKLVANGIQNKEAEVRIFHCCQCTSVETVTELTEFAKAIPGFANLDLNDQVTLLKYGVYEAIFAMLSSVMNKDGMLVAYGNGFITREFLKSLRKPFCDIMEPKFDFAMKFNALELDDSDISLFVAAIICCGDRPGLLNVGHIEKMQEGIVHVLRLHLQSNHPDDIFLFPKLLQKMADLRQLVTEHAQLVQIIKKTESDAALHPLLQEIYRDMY
Outline: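 Cells plated at 2,000/well and held overnight at 37 C, 5% CO2, then compound added by pin tool for 6 hr; after PathHunter detection reagent and 60 min at room temperature, chemiluminescence from enzyme complementation was read.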

[12] = qHTS assay for small molecule agonists of the antioxidant response element (ARE) signaling pathway measured by Nrf2-dependant transcriptional activity (AID 720636; active means well fitted curve in the direction sought with a large enough effect in the repeat runs; an effect the other way counts as inactive or inconclusive;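 further: HepG2 cells with an ARE-driven luciferase reporter; % of control where 0% means no effect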)
Outline: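 ONE-Glo luminescence, read 30 min after reagent addition at room temperature, reflected ARE reporter activity in HepG2 cells that had been incubated with compound for 16 hr at 37 C in 1% dialyzed FBS.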

[13] = qHTS assay for small molecule agonists of the antioxidant response element (ARE) signaling pathway measured by Nrf2-dependant transcriptional activity - cell viability counter screen (AID 720653; active means well fitted curve in the direction sought with a large enough effect in the repeat runs; an effect the other way counts as inactive or inconclusive; further: on the % scale 0 is the no-effect control and ±100 the full control effect); details: ARE-bla HepG2 viability, CellTiter-Glo ATP luminescence, 16 h; max response: stronger effect = lower value
Outline: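 ARE-bla HepG2 cells (2,000/well) rested 5 hrs at 37C/5% CO2, then exposed to compounds in DMSO for 16 hrs. Viability was read in the same wells as intracellular ATP by luminescence, 30 min at room temperature after reagent addition.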

[14] = qHTS assay for cell viability of HEK293 cells (AID 743288); details: ATP luminescence (CellTiter-Glo), 18 h; max response: stronger effect = lower value; further: on the % scale 0 is the no-effect control and ±100 the full control effect; nearly all actives have a fitted effect of over 50% in size
Outline: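 After 18 h compound exposure at 37 C, parental HEK293 cells (2,000/well) are lysed with CellTiter-Glo and luminescence is read following 30 min at room temperature.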

[15] = qHTS assay for cell viability of the p53RE-bla HCT-116 cell line (AID 743292); further: on the % scale 0 is the no-effect control and ±100 the full control effect; nearly all actives have a fitted effect of over 55% in size
Outline: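 After plating at 4,000 cells per well and a 5 h rest at 37 C, HCT-116 cells carrying p53RE-bla received test chemicals in DMSO. Sixteen hours later at 37 C, CellTiter-Glo was added and luminescence recorded following 30 min at room temperature.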

[16] = target: Nuclear receptor subfamily 1 group I member 2 (Rattus norvegicus) (UniProt Q9R1A7); assay: qHTS assay for small molecule activators of the rat pregnane X receptor (rPXR) signaling pathway (AID 651751; call rule not given here; further: 0% is about no effect); details: rPXR reporter cells, luciferase (One-Glo), 24 h
Nuclear receptor subfamily 1 group I member 2 (Rattus norvegicus), sequence (Q9R1A7 whole entry, looked up): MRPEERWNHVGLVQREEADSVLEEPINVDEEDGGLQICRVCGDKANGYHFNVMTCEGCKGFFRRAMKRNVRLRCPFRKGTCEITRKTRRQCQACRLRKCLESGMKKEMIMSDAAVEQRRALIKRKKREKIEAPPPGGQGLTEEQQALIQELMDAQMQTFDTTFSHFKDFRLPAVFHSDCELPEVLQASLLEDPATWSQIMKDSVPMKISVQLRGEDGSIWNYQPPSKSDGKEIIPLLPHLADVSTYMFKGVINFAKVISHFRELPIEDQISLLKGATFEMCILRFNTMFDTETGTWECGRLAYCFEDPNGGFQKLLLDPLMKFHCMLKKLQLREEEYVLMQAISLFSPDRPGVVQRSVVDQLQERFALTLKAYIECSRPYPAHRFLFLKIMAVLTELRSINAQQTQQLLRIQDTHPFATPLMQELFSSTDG

[17] = qHTS assay for small molecule activators of the human pregnane X receptor (PXR) signaling pathway (AID 720659; call rule not given here; further: 0% is about no effect)
[18] = target: Vitamin D3 receptor (Homo sapiens) (UniProt P11473); assay: qHTS assay for small molecule agonists of vitamin D receptor signaling (AID 588543; calls by dose curve;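 further: 0% = DMSO basal and 100% = reference agonist control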)
Vitamin D3 receptor (Homo sapiens), sequence (P11473 whole entry, looked up): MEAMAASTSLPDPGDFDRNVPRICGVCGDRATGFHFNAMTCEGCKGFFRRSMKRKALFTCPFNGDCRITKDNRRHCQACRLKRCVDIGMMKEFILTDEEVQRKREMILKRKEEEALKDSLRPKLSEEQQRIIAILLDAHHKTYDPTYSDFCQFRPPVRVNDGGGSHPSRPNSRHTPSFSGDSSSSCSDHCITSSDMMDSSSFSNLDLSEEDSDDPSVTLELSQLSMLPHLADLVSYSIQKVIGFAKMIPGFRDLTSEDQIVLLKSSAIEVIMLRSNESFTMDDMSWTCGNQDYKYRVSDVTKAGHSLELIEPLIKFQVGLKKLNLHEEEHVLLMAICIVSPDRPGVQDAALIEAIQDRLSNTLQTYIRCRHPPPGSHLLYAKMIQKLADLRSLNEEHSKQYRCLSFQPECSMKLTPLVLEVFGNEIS
Outline: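 GeneBLAzer VDR-UAS-bla HEK293T cells in 2% charcoal-stripped FBS medium were dosed with compound titrations for 16 h at 37 °C; CCF4 β-lactamase readout (405 nm ex, 460/530 nm em). EC50 and efficacy from Hill fits, normalized to 50 nM calcitriol (100%) and DMSO (0%).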

[19] = qHTS assay for small molecule activators of the p53 signaling pathway (AID 651743; active means well fitted activation curve with a large enough effect in the signal ratio, not every such curve was filed as active; the % refers to the signal ratio; further: series mostly up to about 92 µM; % of control where 0% means no effect); details: HCT-116 p53RE-bla, beta-lactamase FRET ratio, 16 h; activation: stronger effect = higher value
Outline: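 Agonist-mode quantitative HTS in HCT-116 cells carrying a p53-response-element beta-lactamase reporter; 16 h compound treatment at 37 C, then FRET substrate loading for 2 h at room temperature and fluorescence read.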

[20] = qHTS assay for small molecule activators of the nuclear factor-kappa B (NF-kB) signaling pathway (AID 651749; active means well fitted activation curve with a large enough effect in the signal ratio; the % refers to the signal ratio; further: series mostly up to about 77 µM; % of control where 0% means no effect); details: NF-kB-bla ME-180 cells, beta-lactamase FRET ratio, 16 h; activation: stronger effect = higher value
Outline: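 Human ME-180 cervical cells with an NF-kB-bla construct; compounds added via 23 nL pin transfer, DMSO as vehicle; incubation 16 hr. Reporter activity measured by FRET disruption.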

SMILES | Potency [1] | outcome [2] | Potency [3] | max response [4] [%] | Potency [5] | Potency [6] | max response [7] [%] | max response [8] | activity change % (negative = inhibition) [9] | activation [10] | max response [11] | Potency [12] | max response [13] | max response [14] | Potency [15] | max response [16] | outcome [17] | outcome [18] | activation [19] | activation [20]
O=C(O)c1cccc(C(=O)O)c1 | inactive | inactive | inactive | -13 | inactive | inactive | -5.27 | -3.25% (inactive) | 17% (inactive) | -2.6% (inactive) | -0.8% (inactive) | inactive | -9.16% (inactive) | -0.837% (inactive) | inactive | 0.205% (inactive) | inactive |  |  | 
CC(C)c1ccc(C(C)C)cc1 | inactive | inactive |  | -15.2 | inactive | inactive | -15.9 | 9.54% (inactive) |  | 0.903% (inactive) | -2.48% (inactive) | inactive | 2.58% (inactive) | 4.22% (inactive) | inactive | -0.628% (inactive) | inactive | inactive | -6.39% (inactive) | 
CCOC(=O)C1=NN(c2ccc(Cl)cc2Cl)C(C)(C(=O)OCC)C1 (stereo not drawn) | inactive |  |  | -4.87 | inactive | inactive |  |  |  | -3.22% (inactive) | 0.459% (inactive) | inactive | 0.425% (inactive) | -23.5% (inactive) | inactive | -0.641% (inactive) |  | inactive | -4.17% (inactive) | -1.4% (inactive)
Cl[Si](Cl)(c1ccccc1)c1ccccc1 | inactive | inactive | inactive | -17.4 | inactive | inactive | -8.47 | -0.846% (inactive) |  | -1.05% (inactive) | 5.98% (inactive) | inactive | -10.9% (inactive) | 1.19% (inactive) | inactive |  |  | inactive | -1.29% (inactive) | 
CSC(=O)c1cccc2nnsc12 | inactive | inactive | inactive | -10.1 | inactive | inactive | -10.7 | 12.7% (inactive) |  | 0.806% (inactive) | -3.32% (inactive) | inactive | 15.6% (inactive) | 3.92% (inactive) |  |  | inactive | inactive | 1.69% (inactive) | 
CCCCNS(=O)(=O)c1ccccc1 | inactive | inactive | inactive |  |  | inactive | -16.3 | 5.33% (inactive) | -5.57% (inactive) | 0.36% (inactive) | 0.574% (inactive) | inactive | -8.48% (inactive) | -3.87% (inactive) | inactive | -0.0697% (inactive) | inactive | inactive | 0.183% (inactive) | 0.692% (inactive)
